Assay outcomes (PubChem BioAssay)
Sampled rows, rich in hits. Any-hit rate of the full collection: about 3.9%.
ALOX15 inhib: inhibitors of human 15-lipoxygenase (ALOX15); P16050; purified 15hLO-1, xylenol orange hydroperoxide absorbance; Potency, µM (highest dose often 57.1 µM), for inactives: at the highest dose activity change, negative = inhibition, hits mostly inhibitors; 74,000 compounds, 1.4% hits; note: % is set by controls: 0 for no effect and ±100 for the full control effect; nearly all actives have a fitted effect of over 55% in size
Target sequence (P16050 whole entry, looked up): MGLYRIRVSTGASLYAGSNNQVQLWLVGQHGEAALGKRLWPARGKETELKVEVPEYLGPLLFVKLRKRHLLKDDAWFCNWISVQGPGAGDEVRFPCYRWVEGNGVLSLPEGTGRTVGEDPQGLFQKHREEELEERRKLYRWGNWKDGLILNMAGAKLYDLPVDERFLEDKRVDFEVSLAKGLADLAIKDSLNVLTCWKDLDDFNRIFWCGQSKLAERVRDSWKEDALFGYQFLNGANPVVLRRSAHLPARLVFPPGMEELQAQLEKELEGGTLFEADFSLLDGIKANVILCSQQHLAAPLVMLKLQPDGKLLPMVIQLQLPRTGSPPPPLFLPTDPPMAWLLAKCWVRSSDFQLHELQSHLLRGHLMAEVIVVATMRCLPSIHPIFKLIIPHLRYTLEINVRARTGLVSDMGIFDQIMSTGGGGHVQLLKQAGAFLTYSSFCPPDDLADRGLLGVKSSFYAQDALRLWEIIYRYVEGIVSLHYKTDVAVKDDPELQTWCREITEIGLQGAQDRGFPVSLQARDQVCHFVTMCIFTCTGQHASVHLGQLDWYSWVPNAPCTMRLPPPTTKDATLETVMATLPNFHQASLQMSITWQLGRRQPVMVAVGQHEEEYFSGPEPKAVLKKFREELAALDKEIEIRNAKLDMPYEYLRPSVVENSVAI
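Hydroperoxide formed from arachidonic acid (50 uM) by purified human 15hLO-1 (40 nM) oxidizes ferrous iron, and the ferric-xylenol orange complex is read at 573 versus 405 nm. Compounds were preincubated 15 min; reaction ran 6 min at room temperature.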
ERK AVP block: inhibitors of vasopressin-stimulated ERK signaling pathway; HEK293-V1b, vasopressin-stimulated pERK AlphaScreen; Potency, µM (titrated, usually from 57.5 µM), inactives show at the top dose activity, negative = inhibition, usual class: inhibitors; 72,000 compounds, 0.99% hits; note: % is set by controls: 0 for no effect and ±100 for the full control effect; nearly all actives have a fitted effect of over 55% in size
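V1b-HEK293 cells; cpd 30 min 37C; 25 nM vasopressin 5 min; lyse 10 min; AlphaScreen beads 5 hr RT. Normalized to DMSO basal and 25 nM vasopressin; AC50 by Hill fit.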
Tau fil binding: binders of human tau filaments; P10636; recombinant tau filaments, thioflavin S fluorescence, 15 h; filaments grown with octadecylsulfate alongside compound; Potency, µM (doses to about 57.1 µM), for inactives: at the highest dose activity change, negative = inhibition; 71,000 compounds, 2% hits; AID 596;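 note: % is set by controls: 0 for no effect and ±100 for the full control effect; actives lower thioflavin S fluorescence by blocking filaments or displacing dye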
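Quantitative HTS: thioflavine S signal from ODS-induced tau filaments, excited at 450 nm, emission 510 nm. Conditions: 1 uM tau, 30 uM ODS, 15 h at 37 C, pH 7.4.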
Caspase-1 inhib: caspase-1 (human) inhibition, allosteric or competitive | P29466 | Caspase-1 enzyme, Ac-WEHD-AFC fluorogenic rate | Potency, µM (doses to about 57.5 µM), for inactives: top-dose activity change, negative = inhibition, usual class: inhibitors | 75,000 compounds, 0.03% hits | AID 900;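 note: plate controls were vehicle for no effect and no substrate for full effect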
Caspase-7 inhib: caspase-7 (human) inhibition, allosteric or competitive | P55210 | recombinant caspase-7, Ac-DEVD-AFC fluorescence rate | Potency, µM (highest dose often 57.5 µM), for the others: at the top dose activity change, negative = inhibition, most hits filed as inhibitors | 75,000 compounds, 0.02% hits; active = well fitted inhibition curve with a large enough effect in the main read-out, with a control signal flat, not every such curve was filed as active; inconclusive = small, poorly fitted or top-dose-only effect, or a change in a side signal; note: % of control where 0% means no effect
An asterisk follows results filed as active; u = inconclusive; x = no result shown; ! = not confirmed by another sample; [ ] = another dose, or the depositor's remark. Unless noted, calls come from the whole dose curve; as a rule, active = well fitted curve in the direction sought with a large enough effect; inconclusive = small, poorly fitted or top-dose-only effect, or another doubt; inactive = no such curve, though single readings can be large; an effect the other way counts as inactive or inconclusive. Potency is the fitted concentration of half-maximal effect.

SMILES	ALOX15 inhib	ERK AVP block	Tau fil binding	Caspase-1 inhib	Caspase-7 inhib
COc1cc(CNc2ccc3[nH]c(=O)[nH]c3c2)cc(Cl)c1OCC(=O)NC(C)(C)C	u	-19%	10µM*	u	-16%
COc1cccc(C2=NC(C)(C)NC(c3ccccc3O)C2)c1 (configuration not stated)	32µM*	-1%	-11%	u	-21%
COc1cccc(-c2nccc(NCc3ccccc3OC)n2)c1	25µM*	u	-14%	-3%	-4%
CC[C@H](C)[C@@H]1O[C@]2(CC[C@@H]1C)C[C@H]1C[C@H](CC=C(C)[C@@H](O[C@H]3C[C@H](OC)[C@H](O[C@H]4C[C@H](OC)[C@H](O)[C@H](C)O4)[C@H](C)O3)[C@@H](C)C=CC=C3CO[C@@H]4[C@@H](O)C(C)=C[C@H](C(=O)O1)[C@@]34O)O2	-11%	-22%	-8%	-3%	-6%
Cc1ccc(C(=O)Nc2ccccc2N2CCOCC2)c(C)c1	-8%	x	x	-3%	-1%
Cn1c(=O)oc2cc(S(=O)(=O)Nc3ccc4c(c3)OCO4)ccc21	7%	-26%	20µM*	-3%	-9%
Cc1ccc(N(CC(=O)Nc2cccc(C)c2)S(=O)(=O)c2cccc3nonc23)cc1	u	6%	16µM*	-8%	0%
N#CC(C#N)=C(N)/C(C#N)=C/c1ccc(O)cc1	-7%	13µM*	-10%	-2%	-2%
CCCC(=O)c1ccc(N2CCN(C(=O)c3ccccc3Br)CC2)c(F)c1	-25%	25µM*	53%	-3%	-11%
O=C(O)CC12C[C@H]3C[C@@H](CC(O)(C3)C1)C2	-5%[11.4 µM]	21%[11.5 µM]	-5%[11.4 µM]	2%[11.5 µM]	-1%[11.5 µM]
NCCC[C@@H](CC(=O)N[C@@H]1CCCC[C@H]1C(=O)N[C@H](CC(=O)N[C@@H](CCC(=O)O)CC(=O)O)Cc1c[nH]c2ccccc12)NC(=O)C[C@H](Cc1c[nH]c2ccccc12)NC(=O)[C@@H]1CNCC[C@H]1N	x	x	-12%	x	x
Nc1cc(N)c(OCC(F)(F)F)cc1OCC(F)(F)F	u	-14%	16µM*	u	-28%
O=C(Nc1ccc(N2CCOCC2)cc1)c1ccc2nc(-c3ccco3)c(-c3ccco3)nc2c1	-23%	u	7.9µM*	-4%	-6%
COc1ccc(Cn2c(-c3ccco3)nc3oc4ccccc4c(=O)c3c2=O)cc1	11%	4%	-7%	0%	-1%
O=S1(=O)C=C(Sc2nc3ccccc3s2)c2ccccc21	u	13µM*	-13%	-3%	-5%
CCc1c(C)sc(NC(=O)CC#N)c1C#N	-11%	-28%	13µM*	-10%	-23%
COc1ccccc1-c1nccc(NCc2ccccc2)n1	-11%	1%	2%	-4%	-2%
CN(Cc1ccccc1)c1nc2c(c(=O)n(C)c(=O)n2C)n1CCCc1ccccc1	-28%	20µM*	21%	-3%	-4%
COc1ccc(C(=O)N2CCC[C@@]3(CCN(Cc4nccs4)C3)C2)cc1	2%	8%	6%	-2%	-5%
FC(F)(F)c1cc(CN2CCC3(CCNCC3)CC2)cc(C(F)(F)F)c1	3%	-9%	13µM*	-1%	-1%
CCN(CC)c1ccc(NC(=O)c2ccc(Br)o2)cc1	-30%[11.4 µM]	u	3.2µM*	-3%	-1%
Cc1noc(C)c1CSc1nc2[nH]ncc2c(=O)n1-c1ccccc1	-27%	13µM*	-5%	0%	2%
c1ccc(-c2nc(N3CCCCCC3)c3ccccc3n2)nc1	25%	u	13µM*	-4%	-1%
Cc1nc2cncnc2n(Cc2ccccc2Cl)c1=O	12%	-12%	16µM*	-1%	-9%
CCCCC/C=C\C/C=C\CCCCCCCC(=O)O	0.16µM*	-6%	u	-8%	-10%
SMILES	ALOX15 inhib	ERK AVP block	Tau fil binding	Caspase-1 inhib	Caspase-7 inhib
Cc1[nH]nc(-c2ccc(O)cc2O)c1-c1ccc(Cl)cc1	u	u	-10%	-5%	0%
CCCOC(=O)c1ccc(Oc2c(-c3ccc(OC)cc3O)n[nH]c2C)cc1	u	2%	6%	3%	-4%
COc1ccc(C(=O)Nc2cc(OC)cc(OC)c2)cc1	-1%	-12%	-12%	1%	0%
O=[N+]([O-])c1ccccc1Nc1ccccc1	-10%	16µM*	-11%	0%	u
O=C(c1cc2nc3c(c(C(F)(F)F)n2n1)CCc1ccccc1-3)N1CCN2CCCC2C1 (configuration not stated)	-8%	29%	13µM*	-4%	-3%
COc1cccc(Cn2c(=O)c(C)nc3cnc(Nc4cccc(OC)c4)nc32)c1	1%	u	30%	x	u
Nc1c(S(=O)(=O)c2cccc(Cl)c2)c2nc3ccccc3nc2n1/N=C/c1ccc(O)c(O)c1	16µM*	-20%	u	-3%	-10%
CC(C)=CCC/C(C)=C/CC/C(C)=C/CO	u	15%	x	0%	-2%
COc1ccc2oc(=O)c(C(=O)N3CCN(c4ccccc4C)CC3)cc2c1	-3%	-24%	16µM*	-5%	-4%
COc1ccc(CCn2c(C)cc(C(=O)CSc3nnc(N)s3)c2C)cc1	12%	20µM*	-2%	-1%	0%
CC(C)NC(=O)N1CCC2(CC1)CCN(C(=O)c1cccc(F)c1)CC2	4%	1%	10%	-3%	0%
CC1(C)CC(=O)C2=C(C1)Oc1ncn(Cc3ccco3)c(=N)c1C2c1ccccc1 (configuration not stated)	-7%	7%	16µM*	-1%	-5%
CC(NC(=O)CC1Nc2ccccc2NC1=O)c1ccccc1 (configuration not stated)	u	28%	-1%	0%	-1%
COc1ccc(-n2c(=O)cnc3cnc(Nc4ccccc4)nc32)cc1	-6%	-11%	-13%	-3%	-1%
N=C1Sc2ccccc2C2=NCCCN12	u	-13%	-7%	1%	0%
CN(C)c1ncc2nc(-c3cccc(C#N)c3)c(=O)n(C[C@H]3CCCO3)c2n1	0%	-19%	10%	x	u
COc1ccc2oc(-c3ccc(O)cc3)cc(=O)c2c1	-14%[25.6 µM]	40µM*	u	-6%	-13%
O=c1c(-c2ccccc2)nc2cncnc2n1Cc1ccccc1Cl	4%	-24%	u	-13%	-9%
O=c1c2ccccc2oc2cc(O)c(C3COCC(CO)C(O)C(O)C3O)c(O)c12 (configuration not stated)	0%[25.6 µM]	-4%	x	x	u
CCCCCCCC/C=C\CCCCCCCC(=O)NCc1ccc(O)c(OC)c1	3%[25.6 µM]	13%	40µM*	-1%	-6%
N#CC(C#N)=c1ccc2c(c1)NC1(CCCCC1)N=2	-4%	16µM*	-26%	-10%	-15%
CN(C)c1ccc(C(=C2C=CC(=[N+](C)C)C=C2)c2ccccc2)cc1	32µM*!	13µM*	0.2µM*!	0%[11.5 µM]	-2%[11.5 µM]
